Reference: PMC9838217, “Structure of SALL4 zinc finger domain reveals link between AT-rich DNA binding and Okihiro syndrome”
Positions count from the first letter of the chain named.

Legend:
[1] = target: T1, SALL4 ZFC4 R900W (HT-SELEX) (Mus musculus, UniProt Q8BX22 870-940, R900W); assay: HT-SELEX; high values mean tight binding; details: protein: recombinant; vector His6-GST; dsDNA, one strand shown
T1 sequence: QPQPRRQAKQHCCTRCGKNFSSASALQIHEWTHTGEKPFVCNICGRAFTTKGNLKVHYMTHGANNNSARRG
Method in brief: (§1)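 In triplicate selections of up to 6 cycles, purified recombinant mouse SALL4 zinc finger cluster 4 (residues 870–940, 1 µg) was incubated 10 min at room temperature with library DNA (1.5 µg, then 200 ng) in 100 µl of 10 mM Tris–HCl pH 7.5, 50 mM NaCl, poly(dI-dC) and DTT, and complexes were captured on Ni2+ beads, washed and PCR-amplified. Sequencing was done on MiSeq with scanning for 6-mers. The binding signal is each canonical k-mer's read fraction, reported as fold change against the initial random library.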

[2] = target: T2, SALL4 ZFC4 G921D (HT-SELEX) (Mus musculus, UniProt Q8BX22 870-940, G921D); assay: HT-SELEX; high values mean tight binding; details: protein: recombinant; vector His6-GST; dsDNA, one strand shown
T2 sequence: T1 sequence with W31R, G52D
Method in brief: as §1

AAGGGC
binding signal [1]: 0.343 ± 0.00573 fold-change vs cycle 0 | binding signal [2]: 0.488 ± 0.064 fold-change vs cycle 0

CCGGAC
binding signal [1]: 0.195 ± 0.02 fold-change vs cycle 0 | binding signal [2]: 0.305 ± 0.0661 fold-change vs cycle 0

GGCCAC
binding signal [1]: 0.126 ± 0.019 fold-change vs cycle 0 | binding signal [2]: 0.253 ± 0.0792 fold-change vs cycle 0

CGAAGC
binding signal [1]: 0.325 ± 0.00517 fold-change vs cycle 0 | binding signal [2]: 0.474 ± 0.0622 fold-change vs cycle 0

CTTGGC
binding signal [1]: 0.308 ± 0.0227 fold-change vs cycle 0 | binding signal [2]: 0.45 ± 0.0809 fold-change vs cycle 0

ACCGCG
binding signal [1]: 0.099 ± 0.00138 fold-change vs cycle 0 | binding signal [2]: 0.205 ± 0.0665 fold-change vs cycle 0

CGGACG
binding signal [1]: 0.164 ± 0.00531 fold-change vs cycle 0 | binding signal [2]: 0.264 ± 0.055 fold-change vs cycle 0

ACGGGG
binding signal [1]: 0.257 ± 0.00971 fold-change vs cycle 0 | binding signal [2]: 0.37 ± 0.0678 fold-change vs cycle 0

GAGGGC
binding signal [1]: 0.201 ± 0.0133 fold-change vs cycle 0 | binding signal [2]: 0.323 ± 0.085 fold-change vs cycle 0

AGTCGC
binding signal [1]: 0.244 ± 0.0172 fold-change vs cycle 0 | binding signal [2]: 0.386 ± 0.0654 fold-change vs cycle 0

ACGGCC
binding signal [1]: 0.0993 ± 0.00797 fold-change vs cycle 0 | binding signal [2]: 0.206 ± 0.0649 fold-change vs cycle 0

CCCAGC
binding signal [1]: 0.179 ± 0.0134 fold-change vs cycle 0 | binding signal [2]: 0.297 ± 0.0797 fold-change vs cycle 0

GGCGAC
binding signal [1]: 0.0863 ± 0.00668 fold-change vs cycle 0 | binding signal [2]: 0.208 ± 0.0638 fold-change vs cycle 0

CGCAAC
binding signal [1]: 0.251 ± 0.0146 fold-change vs cycle 0 | binding signal [2]: 0.378 ± 0.0552 fold-change vs cycle 0

ACCCGG
binding signal [1]: 0.233 ± 0.025 fold-change vs cycle 0 | binding signal [2]: 0.341 ± 0.0691 fold-change vs cycle 0

ATCCGC
binding signal [1]: 0.279 ± 0.016 fold-change vs cycle 0 | binding signal [2]: 0.426 ± 0.0842 fold-change vs cycle 0

CCGCCG
binding signal [1]: 0.0347 ± 0.00309 fold-change vs cycle 0 | binding signal [2]: 0.117 ± 0.0571 fold-change vs cycle 0

CAGCCG
binding signal [1]: 0.115 ± 0.00217 fold-change vs cycle 0 | binding signal [2]: 0.229 ± 0.0654 fold-change vs cycle 0

CAGCCA
binding signal [1]: 0.309 ± 0.0234 fold-change vs cycle 0 | binding signal [2]: 0.442 ± 0.0984 fold-change vs cycle 0

GATGCC
binding signal [1]: 0.3346 ± 0.00318 fold-change vs cycle 0 | binding signal [2]: 0.49 ± 0.0663 fold-change vs cycle 0

CAACGC
binding signal [1]: 0.263 ± 0.00747 fold-change vs cycle 0 | binding signal [2]: 0.409 ± 0.0649 fold-change vs cycle 0

CGGCGC
binding signal [1]: 0.0207 ± 0.00259 fold-change vs cycle 0 | binding signal [2]: 0.0907 ± 0.0497 fold-change vs cycle 0

CGGCCC
binding signal [1]: 0.0477 ± 0.00335 fold-change vs cycle 0 | binding signal [2]: 0.134 ± 0.0582 fold-change vs cycle 0

CGGCAG
binding signal [1]: 0.106 ± 0.00823 fold-change vs cycle 0 | binding signal [2]: 0.214 ± 0.0627 fold-change vs cycle 0

GCCGCC
binding signal [1]: 0.0335 ± 0.00625 fold-change vs cycle 0 | binding signal [2]: 0.107 ± 0.0564 fold-change vs cycle 0

CCCGGA
binding signal [1]: 0.231 ± 0.0171 fold-change vs cycle 0 | binding signal [2]: 0.334 ± 0.0568 fold-change vs cycle 0

CCACCG
binding signal [1]: 0.209 ± 0.0206 fold-change vs cycle 0 | binding signal [2]: 0.322 ± 0.0675 fold-change vs cycle 0

AGCGTC
binding signal [1]: 0.301 ± 0.0204 fold-change vs cycle 0 | binding signal [2]: 0.444 ± 0.0717 fold-change vs cycle 0

CCCTCG
binding signal [1]: 0.278 ± 0.0226 fold-change vs cycle 0 | binding signal [2]: 0.388 ± 0.0906 fold-change vs cycle 0

GCGTGA
binding signal [1]: 0.325 ± 0.00871 fold-change vs cycle 0 | binding signal [2]: 0.455 ± 0.056 fold-change vs cycle 0

GGCGGA
binding signal [1]: 0.12 ± 0.0101 fold-change vs cycle 0 | binding signal [2]: 0.238 ± 0.0604 fold-change vs cycle 0

GCTGCA
binding signal [1]: 0.256 ± 0.0235 fold-change vs cycle 0 | binding signal [2]: 0.379 ± 0.0774 fold-change vs cycle 0

CGCCAA
binding signal [1]: 0.185 ± 0.0197 fold-change vs cycle 0 | binding signal [2]: 0.316 ± 0.0834 fold-change vs cycle 0

CGCGAG
binding signal [1]: 0.135 ± 0.0168 fold-change vs cycle 0 | binding signal [2]: 0.231 ± 0.0693 fold-change vs cycle 0

AGTGCC
binding signal [1]: 0.287 ± 0.0119 fold-change vs cycle 0 | binding signal [2]: 0.444 ± 0.0567 fold-change vs cycle 0

GATGGC
binding signal [1]: 0.36 ± 0.0133 fold-change vs cycle 0 | binding signal [2]: 0.489 ± 0.0668 fold-change vs cycle 0

CCCCCA
binding signal [1]: 0.312 ± 0.0194 fold-change vs cycle 0 | binding signal [2]: 0.423 ± 0.0709 fold-change vs cycle 0

CCGCGG
binding signal [1]: 0.0426 ± 0.00565 fold-change vs cycle 0 | binding signal [2]: 0.128 ± 0.0621 fold-change vs cycle 0

GCGTAC
binding signal [1]: 0.308 ± 0.00417 fold-change vs cycle 0 | binding signal [2]: 0.455 ± 0.0643 fold-change vs cycle 0

GACGAC
binding signal [1]: 0.342 ± 0.0283 fold-change vs cycle 0 | binding signal [2]: 0.474 ± 0.0702 fold-change vs cycle 0

GGAGCC
binding signal [1]: 0.187 ± 0.00654 fold-change vs cycle 0 | binding signal [2]: 0.319 ± 0.0566 fold-change vs cycle 0

CGCGAC
binding signal [1]: 0.088 ± 0.0103 fold-change vs cycle 0 | binding signal [2]: 0.202 ± 0.0599 fold-change vs cycle 0

CTACGC
binding signal [1]: 0.278 ± 0.0143 fold-change vs cycle 0 | binding signal [2]: 0.414 ± 0.0855 fold-change vs cycle 0

CGCGCA
binding signal [1]: 0.0534 ± 0.00681 fold-change vs cycle 0 | binding signal [2]: 0.139 ± 0.0597 fold-change vs cycle 0

GCAGGC
binding signal [1]: 0.124 ± 0.00995 fold-change vs cycle 0 | binding signal [2]: 0.24 ± 0.0592 fold-change vs cycle 0

GCCCTA
binding signal [1]: 0.353 ± 0.0173 fold-change vs cycle 0 | binding signal [2]: 0.496 ± 0.0842 fold-change vs cycle 0

GGTATA
binding signal [1]: 1.34 ± 0.0665 fold-change vs cycle 0 | binding signal [2]: 1.3 ± 0.0853 fold-change vs cycle 0

AGCCAG
binding signal [1]: 0.361 ± 0.0134 fold-change vs cycle 0 | binding signal [2]: 0.485 ± 0.0483 fold-change vs cycle 0

GCCAGC
binding signal [1]: 0.102 ± 0.00774 fold-change vs cycle 0 | binding signal [2]: 0.211 ± 0.0594 fold-change vs cycle 0

CGAACG
binding signal [1]: 0.36 ± 0.0176 fold-change vs cycle 0 | binding signal [2]: 0.474 ± 0.087 fold-change vs cycle 0

AGGGCC
binding signal [1]: 0.158 ± 0.0102 fold-change vs cycle 0 | binding signal [2]: 0.28 ± 0.0679 fold-change vs cycle 0

CGCCGC
binding signal [1]: 0.0234 ± 0.0032 fold-change vs cycle 0 | binding signal [2]: 0.091 ± 0.0475 fold-change vs cycle 0

CCCGCC
binding signal [1]: 0.0634 ± 0.0031 fold-change vs cycle 0 | binding signal [2]: 0.164 ± 0.0698 fold-change vs cycle 0

ACTGGC
binding signal [1]: 0.318 ± 0.0103 fold-change vs cycle 0 | binding signal [2]: 0.448 ± 0.0505 fold-change vs cycle 0

CGCCAC
binding signal [1]: 0.103 ± 0.0044 fold-change vs cycle 0 | binding signal [2]: 0.216 ± 0.0502 fold-change vs cycle 0

ACGAGC
binding signal [1]: 0.322 ± 0.019 fold-change vs cycle 0 | binding signal [2]: 0.459 ± 0.061 fold-change vs cycle 0

ATACGA
binding signal [1]: 1.27 ± 0.0333 fold-change vs cycle 0 | binding signal [2]: 1.26 ± 0.0263 fold-change vs cycle 0

CGCACA
binding signal [1]: 0.229 ± 0.0112 fold-change vs cycle 0 | binding signal [2]: 0.353 ± 0.0588 fold-change vs cycle 0

ACCATA
binding signal [1]: 1.42 ± 0.0261 fold-change vs cycle 0 | binding signal [2]: 1.36 ± 0.0475 fold-change vs cycle 0

ATGGCG
binding signal [1]: 0.236 ± 0.0151 fold-change vs cycle 0 | binding signal [2]: 0.371 ± 0.0568 fold-change vs cycle 0
